Among the data in PubChem BioAssay (NCI) are growth values, retold here.

Among the test systems are NCI-H23 lung; NCI-H226 lung; NCI-H322M lung; HOP-62 NSCLC; NCI-H460 lung; HOP-92 NSCLC; NCI-H522 lung; A549/ATCC NSCLC; 786-0 renal; COLO 205 colon; DU-145 prostate; K-562 leukemia; MALME-3M melanoma; MDA-MB-231 breast; RXF 393 renal; SF-268 CNS; SF-295 CNS; SF-539 CNS; UACC-257 melanoma; M14 melanoma.
Experiment in all cases: NCI-60 one-dose screen, 48 h (100 = growth as untreated, 0 = no growth, -100 = all killed)
Holding throughout (settings): 10 µM unless noted

Compounds without any hit were thinned out: in the full panel of roughly 83,000, 20% have a hit.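 Values shown are percent growth following 48 h exposure of cells in 96-well plates to a single concentration of compound; below 10 was considered active.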 A number with no mark means an inactive call. Active and inactive are the calls of the source.

With `N#CC1c2ccccc2-c2ccccc2N1C(=O)c1ccccc1` (stereo not given), the growth was 22.6% in the test with NCI-H23 lung; 17.8% in the test on NCI-H226 lung; 57% with NCI-H322M lung; 48.7% in the test on HOP-62 NSCLC; 18.1% with NCI-H460 lung; 45.2% in the test on HOP-92 NSCLC. For the same molecule, the growth in the test with NCI-H522 lung is 14.5%; in the test on A549/ATCC NSCLC, 31.8%; with 786-0 renal, 17%; in the test on COLO 205 colon, -1.39% (active); in the test on DU-145 prostate, 11.9%; in the test on K-562 leukemia, 41.5%. Moreover, the growth in the test on MALME-3M melanoma was 84%; in the test with MDA-MB-231 breast, 16.6%; in the test with RXF 393 renal, 31.7%; with SF-268 CNS it was 34.4%; in the test with SF-295 CNS, 4.01% (active); in the test on SF-539 CNS, 0.949% (active). Further, the growth is 75.9% in the test with UACC-257 melanoma and 2.12% (active) in the test on M14 melanoma.
For `COc1ccc2c(c1)c(-c1nc(-c3cn(C)c4ncccc34)cs1)cn2CCCN1CCCCC1`, the growth with NCI-H23 lung is 79.4%; with NCI-H226 lung, 67.1%; in the test on NCI-H322M lung, 80.3%; with HOP-62 NSCLC it was 74.9%; in the test with NCI-H460 lung, -40.4% (active); in the test with HOP-92 NSCLC, 48.7%. Besides, the growth in the test on NCI-H522 lung was 87.7%; in the test with A549/ATCC NSCLC, 25.2%; in the test on 786-0 renal, -31.3% (active); in the test on COLO 205 colon it was -65.8% (active); in the test on DU-145 prostate, 42.9%; with K-562 leukemia it was -48.4% (active). The growth is 81.1% in the test on MALME-3M melanoma; 44.2% in the test with MDA-MB-231 breast; 65% in the test with RXF 393 renal; 76.6% in the test on SF-268 CNS; 91.6% in the test with SF-295 CNS; 43.9% with SF-539 CNS. Besides, the growth was 96% in the test with UACC-257 melanoma and -85.2% (active) in the test with M14 melanoma.
`CCC1C(=O)COC1=O` (stereo not given): the growth in the test with NCI-H23 lung is 95.7%; in the test with NCI-H226 lung, 100%; with NCI-H322M lung, 104%; in the test on HOP-62 NSCLC, 77.1%; in the test on NCI-H460 lung it was 105%; in the test with HOP-92 NSCLC, 80.6%. The growth in the test with NCI-H522 lung is 77.7%; in the test with A549/ATCC NSCLC, 64.1%; in the test on 786-0 renal, 101%; with COLO 205 colon, 100%; with DU-145 prostate, 108%; in the test on K-562 leukemia it was 92%. Besides, the growth in the test with MALME-3M melanoma is 99.3%; in the test on MDA-MB-231 breast, -22.4% (active); with RXF 393 renal it was 122%; with SF-268 CNS, 101%; in the test on SF-295 CNS, 97.9%; in the test with SF-539 CNS, 105%. For the same molecule, the growth with UACC-257 melanoma is 81.8%; in the test on M14 melanoma, 93.2%.
As for `COc1ccccc1-n1cnc(N)c1C(=O)c1cc(OC)c(OC)c(OC)c1`, the growth in the test on NCI-H23 lung is 70%; in the test with NCI-H226 lung, 56.7%; with NCI-H322M lung, 81.4%; in the test on HOP-62 NSCLC, 52.8%; in the test on NCI-H460 lung it was 14.5%; in the test with HOP-92 NSCLC, 70.3%. For the same molecule, the growth is 1.87% (active) in the test with NCI-H522 lung; 47.9% in the test on A549/ATCC NSCLC; 37.9% in the test on 786-0 renal; 66.1% in the test on COLO 205 colon; 73.9% in the test on DU-145 prostate; 22% with K-562 leukemia. Also, the growth was 50.1% with MALME-3M melanoma; 64.8% with MDA-MB-231 breast; 33% with RXF 393 renal; 38.5% with SF-268 CNS; 24.9% in the test on SF-295 CNS; 35.6% in the test with SF-539 CNS. In addition, the growth in the test on UACC-257 melanoma is 59.8%; with M14 melanoma, 44.5%.
Turning to `CCCCCCCN(CCCCCCC)C(=N)c1ccnc2ccccc12`, the growth in the test with NCI-H23 lung was 0.856% (active); in the test with NCI-H226 lung, 39.3%; in the test on NCI-H322M lung, -2.85% (active); in the test with HOP-62 NSCLC it was -57.2% (active); with NCI-H460 lung, -83.9% (active); in the test on HOP-92 NSCLC, -4.56% (active). The growth was -46.7% (active) in the test on NCI-H522 lung; -57.4% (active) with A549/ATCC NSCLC; -93.6% (active) in the test with 786-0 renal; -72.9% (active) with COLO 205 colon; 1.08% (active) in the test with DU-145 prostate; -14.9% (active) in the test with K-562 leukemia. The growth was -76.2% (active) with MALME-3M melanoma; -71.3% (active) in the test on MDA-MB-231 breast; -76% (active) in the test on RXF 393 renal; 33% in the test on SF-268 CNS; -78.3% (active) in the test with SF-295 CNS; -82% (active) in the test with SF-539 CNS. In addition, the growth is -69.4% (active) with UACC-257 melanoma and -64% (active) with M14 melanoma.
Regarding `C=C1C(=O)O[C@H]2[C@H]1CC/C(COC(=O)NCc1c[nH]c3ccccc13)=C\CC[C@@]1(C)O[C@@H]21`, the growth in the test on NCI-H23 lung is 68.3%; in the test on NCI-H226 lung, 88.8%; in the test with NCI-H322M lung, 84.5%; in the test on HOP-62 NSCLC, 65.2%; in the test with NCI-H460 lung, 74.7%; with HOP-92 NSCLC it was 107%. Moreover, the growth with NCI-H522 lung is -35.2% (active); in the test with A549/ATCC NSCLC it was 82.5%; in the test with 786-0 renal it was 44.6%; with COLO 205 colon, -20.4% (active); in the test with DU-145 prostate, 29.2%; in the test on K-562 leukemia, 12.7%. Also, the growth in the test on MALME-3M melanoma was 52.7%; with MDA-MB-231 breast, 42%; with RXF 393 renal, 17.5%; with SF-268 CNS, 70.8%; in the test on SF-295 CNS it was 94.6%; with SF-539 CNS, 7.38% (active). The growth is 75.2% in the test on UACC-257 melanoma and 48.7% in the test on M14 melanoma.
Turning to `CC1(C)C(=O)/C(=C\c2ccco2)C[C@]2(C)[C@H]3CC[C@@H]4[C@@H](C(=O)/C=C/c5ccco5)CC[C@@]4(C)[C@]3(C)CC[C@@H]12`, the growth in the test on NCI-H23 lung was 92.8%; in the test on NCI-H226 lung, 103%; with NCI-H322M lung, 105%; with HOP-62 NSCLC, 83.2%; in the test on NCI-H460 lung, 98.7%; with HOP-92 NSCLC, 17.6%. Besides, the growth was 92.4% with NCI-H522 lung; 96.9% in the test with A549/ATCC NSCLC; 119% in the test on 786-0 renal; -80.2% (active) with COLO 205 colon; 75.2% in the test with DU-145 prostate; 85.6% in the test on K-562 leukemia. In addition, the growth in the test on MALME-3M melanoma is 1.28% (active); in the test with MDA-MB-231 breast it was 56%; in the test with RXF 393 renal, 101%; in the test with SF-268 CNS, 78.7%; in the test with SF-295 CNS, 100%; with SF-539 CNS, 97.5%. Moreover, the figures for the growth in the test with UACC-257 melanoma and in the test with M14 melanoma were 16.8% and 23.9%, respectively.
As to `COc1ccc(NC(=S)N/N=C/c2ccccc2SSCCC(=O)OC[C@H]2O[C@H](O)[C@H](O)[C@@H](O)[C@@H]2O)cc1`, the growth with NCI-H23 lung was 67.2%; in the test on NCI-H226 lung it was 88.2%; in the test on NCI-H322M lung it was 52.5%; in the test with HOP-62 NSCLC it was 45.8%; with NCI-H460 lung, 26.6%; in the test on HOP-92 NSCLC, 104%. The growth is 58.4% with NCI-H522 lung; 55.1% with A549/ATCC NSCLC; 89.7% in the test on 786-0 renal; 100% in the test on COLO 205 colon; 83.9% with DU-145 prostate; 51.6% in the test with K-562 leukemia. The growth in the test with MALME-3M melanoma was 72.7%; with MDA-MB-231 breast, 71.1%; with RXF 393 renal it was 104%; with SF-268 CNS it was 61.1%; in the test with SF-295 CNS, 59.1%; in the test with SF-539 CNS, 91.7%. Further, the growth in the test on UACC-257 melanoma is 98.4%; in the test on M14 melanoma, 47.8%.
